{"source": "PubChem BioAssay AID504332", "about": "(National Center for Advancing Translational Sciences (NCATS), 2011)", "note": "The whole screen tested about 350,000 compounds, of which about 31,000 (8.9%) were called active. A call without a number means that no potency is given here. Another 15% or so got no clear call; they are omitted. The full list was thinned out, with actives kept by preference. A structure can be active in one record and inactive in another. A number with no mark means an inactive call. Calls follow the shape of the dose curve; as a rule, active = well fitted inhibition curve with a large enough effect; inconclusive = small, poorly fitted or top-dose-only effect; inactive = no such curve, though single readings can be large or run the other way. Potency is read from the fitted curve at half-maximal effect.", "data": [{"target": "Histone-lysine N-methyltransferase EHMT2 (Homo sapiens) (UniProt Q96KQ7)", "sequence (Q96KQ7 913-1193 limits assumed)": "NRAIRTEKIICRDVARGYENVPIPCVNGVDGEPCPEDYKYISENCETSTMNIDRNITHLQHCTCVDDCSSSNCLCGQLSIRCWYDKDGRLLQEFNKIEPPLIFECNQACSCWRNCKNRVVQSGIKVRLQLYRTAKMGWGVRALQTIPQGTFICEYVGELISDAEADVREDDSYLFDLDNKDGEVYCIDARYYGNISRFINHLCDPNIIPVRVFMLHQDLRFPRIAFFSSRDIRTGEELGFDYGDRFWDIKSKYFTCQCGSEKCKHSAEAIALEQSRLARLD", "assay": "qHTS Assay for Inhibitors of Histone Lysine Methyltransferase G9a; also: nearly all actives have a fitted effect of over 75% in size", "conditions": "G9a H3K9 monomethylation, AlphaScreen, 2 h; series mostly up to 59 µM", "in_short": "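Methyltransferase reactions run at room temperature for 2 h (20 nM enzyme, 500 nM biotin-H3K9 peptide, 20 uM SAM) after a 15 min compound preincubation; product detected by AlphaScreen beads and anti-H3K9me1 antibody.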", "values": [{"smiles": "O=C(Nc1cccnc1)c1cccc(S(=O)(=O)N2CCCC2)c1", "Potency": "inactive"}, {"smiles": "CCOC(=O)c1cc2c(=O)n3ccccc3nc2n(CC2CCCO2)c1=NC(=O)c1ccccc1F", "note": "(stereo unspecified)", "Potency": "inactive"}, {"smiles": "CCOC(=O)c1c(NC(=O)/C=C/c2ccco2)sc(C)c1C", "Potency": "44.7 µM (active)"}, {"smiles": "C=CCn1c(CNC(=O)c2ccco2)nnc1SCC(=O)c1ccc(OC)cc1", "Potency": "inactive"}, {"smiles": "COc1ccc(NC(=O)C(=O)NCC(=O)Nc2cccc(C(F)(F)F)c2)cc1", "activity, negative = inhibition": "2.22% [at 102 µM]"}, {"smiles": "O=C(N/N=C/c1ccc(Br)o1)c1cncc(Br)c1", "Potency": "inactive"}, {"smiles": "CCn1c(SCC(=O)Nc2ccc(S(=O)(=O)Nc3onc(C)c3C)cc2)nnc1-c1ccccc1", "Potency": "inactive"}, {"smiles": "COc1cc(CN2CC(C)CC(C)C2)cc([N+](=O)[O-])c1O", "note": "(stereo unspecified)", "Potency": "inactive"}, {"smiles": "CCC1(c2ccccc2)NC(=O)N(CC(=O)c2ccc3c(c2)OCO3)C1=O", "note": "(stereo unspecified)", "Potency": "inactive"}, {"smiles": "N#CC1=C(N)N(c2ccccc2)C2=C(C(=O)CCC2)C1c1ccccc1", "note": "(stereo unspecified)", "Potency": "inactive"}, {"smiles": "Cc1cc(C(F)(F)F)n2ncc(-c3ccccc3)c2n1", "Potency": "inactive"}, {"smiles": "CCOC(=O)CSc1nnc(CNc2nc(-c3ccccc3)cs2)n1C", "activity, negative = inhibition": "2.05% [at 12.7 µM]"}, {"smiles": "Cc1nn(C(=O)c2c(F)cccc2F)c(C)c1S(=O)(=O)N1CCOCC1", "Potency": "inactive"}, {"smiles": "O=C(COc1ccccc1)Nc1cc2c3c(c1)CC(=O)N3CCC2", "Potency": "inactive"}, {"smiles": "CCOc1cccc(NC(=O)C2CCCN(S(=O)(=O)c3ccc(OC)cc3)C2)c1", "note": "(stereo unspecified)", "activity, negative = inhibition": "-28.2% [at 102 µM]"}, {"smiles": "C/C(=N\\NC(=O)CC(C)C)c1c(C(F)(F)F)[nH]n(-c2nc3ccccc3s2)c1=O", "Potency": "inactive"}, {"smiles": "COC(=O)c1ccc(COC(=O)C2CCN(S(=O)(=O)c3c(Cl)cccc3Cl)CC2)o1", "Potency": "35.5 µM (active)"}, {"smiles": "CN1C(=O)/C(=C\\c2cc(Br)cs2)c2ccccc21", "Potency": "10 µM (active)"}, {"smiles": "Cc1ccc2c(c1)N(CC(=O)NCCc1ccc(Cl)cc1)C(=O)c1cccnc1O2", "Potency": "inactive"}, {"smiles": "CCN(CC)C(=O)c1sc(NC(=O)c2ccco2)c(C#N)c1C", "Potency": "inactive"}, {"smiles": "O=c1c(-c2ccccc2Cl)c[nH]n1-c1ccccc1", "Potency": "inactive"}, {"smiles": "Cc1nn(Cc2ccccc2)c(C)c1C(=O)NCCCN1CCCC1=O", "activity, negative = inhibition": "10.5% [at 12.7 µM]"}, {"smiles": "COc1cccc(-n2c(=S)sc3c(=O)n(-c4ccccc4C)c(SCC(=O)O)nc32)c1", "Potency": "inactive"}, {"smiles": "CC(=O)CC[C@@H](C)O[C@@H]1OC(C)[C@H](O)CC1O", "note": "(stereo partly specified)", "activity, negative = inhibition": "14.8% [at 2.33 µM]"}, {"smiles": "OCC[C@H]1C[C@@H](O)[C@H](O)[C@]2(OCCCc3ccccc32)O1", "activity, negative = inhibition": "-3% [at 12.7 µM]"}, {"smiles": "COc1cc(C(=O)NCCc2csc3nc(-c4ccccc4C)nn23)cc(OC)c1OC", "Potency": "inactive"}, {"smiles": "O=C(NCc1ccccc1Cl)C1=Cc2cc(Br)ccc2OC1", "Potency": "inactive"}, {"smiles": "O=C(Nc1ccccc1)OCc1cc(-c2ccc(Cl)cc2)on1", "Potency": "inactive"}, {"smiles": "CC(C)CNC(=O)COC(=O)/C=C/c1ccco1", "Potency": "inactive"}, {"smiles": "Cc1[nH]c2ccc(S(N)(=O)=O)cc2c1C", "Potency": "inactive"}, {"smiles": "CCOc1ccccc1C(=O)NCc1ccc2c(c1)CCN2C(=O)c1ccc(F)cc1", "Potency": "inactive"}, {"smiles": "Cc1ccc(C(=O)N/C(=C\\c2cn(C)c3ccccc23)C(=O)N2CCN(C)CC2)cc1", "Potency": "79.4 µM (active)"}, {"smiles": "CSc1nc(-c2ccc(F)cc2)nc2c1Cc1c(CO)cnc(C)c1O2", "Potency": "inactive"}, {"smiles": "Cc1ccc(Cl)cc1N1CCN(S(=O)(=O)c2cc3[nH]c(=O)c(=O)[nH]c3cc2C)CC1", "Potency": "inactive"}, {"smiles": "CCOC(=O)Cc1csc(NC(=O)Nc2ccccc2)n1", "Potency": "inactive"}, {"smiles": "O=C(c1cccc(Cl)c1)N1CCN(Cc2ccccc2)CC1", "Potency": "inactive"}, {"smiles": "COc1ccccc1CNC(=O)c1ccc(NC(=O)N2CC(C)Sc3ccccc32)cc1", "note": "(stereo unspecified)", "Potency": "inactive"}, {"smiles": "O=C(C1CC1)N1CCN=C1SCc1ccc(Cl)cc1", "Potency": "inactive"}, {"smiles": "CC1=C(C(N)=O)C(c2ccc(Br)cc2)n2ncnc2N1", "note": "(stereo unspecified)", "Potency": "inactive"}, {"smiles": "O=C(Cc1cccs1)Nc1cccc(-c2nc3ccccc3[nH]2)c1", "Potency": "inactive"}, {"smiles": "N#Cc1c(C(F)(F)F)cc(-c2ccc(Cl)cc2)nc1SCC(=O)O", "Potency": "inactive"}, {"smiles": "COc1ccccc1NC(=O)c1oc2ccccc2c1NC(=O)COc1ccccc1OC", "Potency": "inactive"}, {"smiles": "Cc1cc(C)nc(NC(=O)c2cccc([N+](=O)[O-])c2)c1", "activity, negative = inhibition": "0.861% [at 102 µM]"}, {"smiles": "CCc1ccccc1NC(=O)c1cnn(-c2ccc(F)cc2)c1C1CCNCC1", "Potency": "inactive"}, {"smiles": "COc1ccccc1OCC(O)CN1CCOCC1", "note": "(stereo unspecified)", "Potency": "inactive"}, {"smiles": "COc1ccc(CCN(C)C(=O)C2CCCN(Cc3ccc(OC)c(OC)c3)C2)cc1OC", "note": "(stereo unspecified)", "Potency": "5.01 µM (active)", "activity, negative = inhibition": "-16.1% [at 0.501 µM]"}, {"smiles": "CCCn1c(=S)[nH]c2ccc(C(F)(F)F)cc21", "Potency": "11.2 µM (active)"}, {"smiles": "O=C(Nc1nnc(S(=O)(=O)N2CCCCCC2)s1)c1cccc(Br)c1", "Potency": "8.91 µM (active)"}, {"smiles": "CC1(C)Cc2c(sc3nc(SCC(=O)NCc4ccccc4)n(-c4ccccc4)c(=O)c23)CS1", "Potency": "inactive"}, {"smiles": "CN(CC(=O)Nc1cccc(F)c1)CC(=O)Nc1cccc([N+](=O)[O-])c1", "Potency": "inactive"}, {"smiles": "Cc1nnc(SCC(=O)Nc2cccc(N)c2)n1-c1ccccc1", "Potency": "inactive"}, {"smiles": "CC(NC(=O)C(=O)Nc1nccs1)c1ccccc1", "note": "(stereo unspecified)", "Potency": "50.1 µM (active)"}, {"smiles": "CNc1ccc(NC(C)=O)cc1[N+](=O)[O-]", "Potency": "inactive"}, {"smiles": "CCOc1cc(/C=C2/C(=N)N3OC(C)=CC3=NC2=O)ccc1OC", "Potency": "inactive"}, {"smiles": "COc1ccccc1N1CC(C(=O)Nc2nnc(SCC(=O)NCC3CCCO3)s2)CC1=O", "note": "(stereo unspecified)", "Potency": "31.6 µM (active)"}, {"smiles": "COCCNC(=S)N(CCc1c(C)[nH]c2ccc(C)cc12)Cc1cccnc1", "Potency": "70.8 µM (active)"}, {"smiles": "CCC(C(=O)N1CCN(S(=O)(=O)c2sc(C(=O)O)c(C)c2C(=O)O)CC1)c1ccccc1", "note": "(stereo unspecified)", "activity, negative = inhibition": "-9.12% [at 2.33 µM]"}, {"smiles": "Clc1nc(NC2CCCC2)nc(N2CCOCC2)n1", "Potency": "inactive"}, {"smiles": "O=C(Oc1ccc(Br)cc1C(=S)N1CCOCC1)c1cccc([N+](=O)[O-])c1", "Potency": "7.08 µM (active)"}, {"smiles": "Cc1ccccc1OCC(=O)N(Cc1cccc(F)c1)C1CCS(=O)(=O)C1", "note": "(stereo unspecified)", "activity, negative = inhibition": "65.3% [at 102 µM]"}]}]}
